# Bioassay records: PubChem, several laboratories
# The list is not random: actives were taken first. Their share in the collection is about 4.6%.
# CF NFkB block: blocks PAF-induced NF-kB reporter in cystic fibrosis cells; AID 588850; actives 0.86% (n = 360,000); KKLEB NF-kB-GFP reporter, GFP fluorescence overnight; inhibition, % at 5 µM;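 active means at least 50% inhibition at 5 µM, scaled per plate between neutral and stimulator controls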;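 further: PAF is a Pseudomonas aeruginosa culture filtrate used as stimulus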
# KKLEB cytotox: CF airway cell cytotoxicity counter-screen | activity change (cytotoxicity), % at 5 µM | KKLEB CF airway cells viability, ATPlite luminescence, overnight; active compounds read low; cells stimulated with P. aeruginosa culture filtrate | actives 0.36% (n = 360,000);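 active means corrected activity change at or below -50% at 5 µM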
# Mdm2-MdmX inh: inhibitors of human Mdm2/MdmX interaction; O15151+Q00987; actives 3% (n = 330,000); inhibition, % at 8 µM; SaOS-2 split-luciferase Mdm2/MdmX complementation, luminescence; AID 485346;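 active means inhibition of at least 50% at 8 µM in the primary screen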
# Target sequence (O15151 whole entry, looked up): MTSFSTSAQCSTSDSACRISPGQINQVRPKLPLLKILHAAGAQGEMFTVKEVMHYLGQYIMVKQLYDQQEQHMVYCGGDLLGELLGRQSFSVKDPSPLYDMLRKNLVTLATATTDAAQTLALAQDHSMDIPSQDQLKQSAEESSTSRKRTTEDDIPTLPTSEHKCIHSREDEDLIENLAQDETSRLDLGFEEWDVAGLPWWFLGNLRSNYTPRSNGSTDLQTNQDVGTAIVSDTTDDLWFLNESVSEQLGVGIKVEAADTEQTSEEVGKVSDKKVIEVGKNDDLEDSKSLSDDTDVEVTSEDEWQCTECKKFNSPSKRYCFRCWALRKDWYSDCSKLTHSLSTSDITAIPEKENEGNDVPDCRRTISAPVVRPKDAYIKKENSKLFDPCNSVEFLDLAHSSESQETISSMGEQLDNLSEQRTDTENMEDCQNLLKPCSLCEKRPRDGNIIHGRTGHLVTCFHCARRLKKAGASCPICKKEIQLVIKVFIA
# Target sequence (Q00987 whole entry, looked up): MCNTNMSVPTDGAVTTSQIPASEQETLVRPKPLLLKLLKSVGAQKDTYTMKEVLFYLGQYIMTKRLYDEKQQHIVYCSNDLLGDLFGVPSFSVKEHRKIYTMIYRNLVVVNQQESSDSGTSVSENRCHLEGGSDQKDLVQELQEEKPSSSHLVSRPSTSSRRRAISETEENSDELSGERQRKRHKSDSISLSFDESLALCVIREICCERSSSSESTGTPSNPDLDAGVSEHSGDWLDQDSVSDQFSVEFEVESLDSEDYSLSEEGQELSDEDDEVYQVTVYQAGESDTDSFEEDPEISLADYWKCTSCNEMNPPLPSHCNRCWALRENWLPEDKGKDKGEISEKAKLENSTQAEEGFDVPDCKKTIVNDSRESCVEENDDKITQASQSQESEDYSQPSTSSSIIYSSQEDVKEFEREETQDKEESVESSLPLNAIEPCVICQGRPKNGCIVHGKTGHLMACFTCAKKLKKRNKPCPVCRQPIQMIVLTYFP
# Peg3 prom inh: inhibitors of Peg3 promoter; HeLa PEG-Prom luciferase reporter, luminescence, overnight; AID 588405; inhibition, % at 20 µM; actives 1.7% (n = 360,000);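 active means inhibition of at least 50% at 20 µM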
# HIF-2a block: HIF-2a inhibition | 786-0 RCC cells HIF-2a reporter, luciferase luminescence, overnight | inhibition, % at 18.8 µM | actives 0.72% (n = 360,000) | AID 624352;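 active means inhibition of the luminescence signal of 40% or more relative to plate controls, in a single-dose primary screen at 18.75 µM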
# ABHD5-PLIN5 inh: blocks binding of human ABHD5 to perilipin-5 | Q00G26+Q8WTS1 | Split G. princeps luciferase complementation, luminescence, 4 h | inhibition, % at 4 µM | actives 0.78% (n = 360,000);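 active means inhibition above the mean inhibition across every tested compound plus 3 SD, cut at about 22% in these data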
# Mdm2-MdmX conf: human Mdm2/MdmX binding inhibition, confirmed; shares compounds with Mdm2-MdmX inh; luminescent assay; inhibition, % at 8 µM; actives 55% (n = 10,000); AID 489028; in the data active means inhibition above about 40%
# Full FLuc ctr: full-length luciferase inhibition in Mdm2/MdmX counter-screen. shares compounds with Mdm2-MdmX inh. actives 77% (n = 6,200). inhibition, % at 8 µM. SaOS-2 full-length luciferase counterscreen, luminescence. AID 504607;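 active means mean inhibition at 8 µM reaching about 37%, which flags the compound as non-specific, limit read from the data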;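 further: p53-null SaOS-2 cells with luciferase driven by a doxycycline-inducible promoter; compound on cells about two nights before reading with doxycycline added after day one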
# Hits are given with their value; i = inactive; nt = no result given.
SMILES,CF NFkB block,KKLEB cytotox,Mdm2-MdmX inh,Peg3 prom inh,HIF-2a block,ABHD5-PLIN5 inh,Mdm2-MdmX conf,Full FLuc ctr
COc1ccccc1NC(=O)Nc1nc(CC(=O)N2CCN(c3ccc(F)cc3)CC2)cs1,i,i,70.1,i,i,i,40.0,82.6
Cc1ccc(OCC(=O)N/N=C\c2cccn2C)c([N+](=O)[O-])c1,i,i,i,i,i,i,nt,nt
O=C1C=C(c2cccs2)C[C@H](c2ccccc2)[C@H]1n1nnc([N+](=O)[O-])n1,i,i,74,i,i,i,54,172
Cn1ncc2c(Nc3ccc(Cl)c(Cl)c3)ncnc21,i,i,i,i,i,i,nt,nt
C=CCOc1ccccc1CNc1ccc2c(c1)OCCO2,i,i,64.0,i,i,i,65.0,68.6
O=C(CN1CC(c2ccccc2)CC1=O)N/N=C/c1cc(Br)ccc1O (configuration not stated),i,i,62,i,i,i,65,43
CCCCC1(Cc2ccc([N+](=O)[O-])cc2)C(=O)N(c2ccccc2)N(c2ccccc2)C1=O,i,i,97,i,i,i,97,47
COc1ccc(C2C(C#N)=C(N)Oc3cc(O)ccc32)cc1OC (configuration not stated),i,i,i,i,i,i,nt,nt
CCc1nnc(NC(=O)CC(C)c2ccccc2)s1 (configuration not stated),i,i,i,i,i,i,nt,nt
COc1ccccc1/C=C(\NC(=O)c1ccc(OC)c(OC)c1)C(=O)Nc1cc([N+](=O)[O-])ccc1C,i,i,59,i,i,i,i,nt
CN1CCN(c2cc3c(c4c2[nH]c2ccccc24)C(=O)CC(C)(C)C3)CC1,i,i,56.5,107.2,i,i,i,nt
CCC(=O)N1CCN(c2ccc(Cl)cc2NC(=O)c2ccc([N+](=O)[O-])o2)CC1,i,i,i,i,i,i,nt,nt
COc1ccc(CNC(=O)CSc2nc(SC)ns2)cc1,i,i,i,i,i,i,nt,nt
CCN1C(=NCc2ccco2)N[C@@H](c2cccc(C(F)(F)F)c2)C(C(=O)OC)=C1C,i,i,56,i,i,i,i,nt
C[C@@H]1COc2cccc(N3CCC[C@@H]3CO)c2S(=O)(=O)N1,nt,nt,nt,nt,i,i,nt,nt
COc1ccc(Cl)cc1NC(=O)CC1S/C(=N/N=C2CCCCCC2)NC1=O (configuration not stated),i,i,i,i,i,i,nt,nt
COc1ccc(CNC(=O)c2ccc3nc(C)c(N(C)Cc4ccc(NC(C)=O)cc4)n3c2)cc1,i,i,nt,i,i,i,nt,nt
NCC(c1ccc(Cl)cc1Cl)c1c[nH]c2ccccc12 (configuration not stated),i,i,64.5,96.3,i,i,i,nt
C/C(=N\NC(=O)c1cc2ccccc2cc1O)c1cc2ccccc2o1,i,i,54.0,i,i,i,i,57.9
COc1ccccc1-c1noc(CCCC(=O)NC2CCCC2)n1,i,i,i,i,i,i,nt,nt
O=C(Nc1cccc(S(=O)(=O)NCc2ccco2)c1)c1cc(-c2ccccc2)nc2ccccc12,i,i,52,62,i,i,i,nt
CCC(=O)N1c2ccccc2NC2=C(C(=O)CCC2)C1c1ccc(N(C)C)cc1 (configuration not stated),i,i,i,i,i,i,nt,nt
CN(C)CCNC(=O)C(=O)Nc1ccc2c(c1)N(S(=O)(=O)c1cccs1)CCC2,i,i,51.3,i,i,i,72.0,61.5
COc1cccc(C(=O)Nc2cc(C)on2)c1,i,i,nt,i,i,i,nt,nt
COc1cc(C2C(C#N)=C(N)Oc3cc4c(cc32)OCO4)cc(OC)c1OC (configuration not stated),i,i,81,i,i,i,68,126
SMILES,CF NFkB block,KKLEB cytotox,Mdm2-MdmX inh,Peg3 prom inh,HIF-2a block,ABHD5-PLIN5 inh,Mdm2-MdmX conf,Full FLuc ctr
Cc1ccc2nc(N(CCN3CCOCC3)C(=O)CCS(=O)(=O)c3ccccc3)sc2c1,i,i,i,i,i,i,nt,nt
COCCN=c1scc(-c2cc(OC)c(OC)c(OC)c2)n1/N=C/c1c(C)[nH]c2ccccc12,i,i,59,53,i,i,i,nt
Cc1ccc2sc(N(CCCN(C)C)C(=O)c3ccc(S(=O)(=O)N4CCCCCC4)cc3)nc2c1C,i,i,63,i,i,i,i,89
CCCC(=O)Nc1nc2c(s1)COc1ccccc1-2,i,i,i,i,i,i,nt,nt
N#Cc1ccc2c(=O)n(-c3ccccc3)sc2c1,i,i,nt,i,i,i,nt,nt
CC(C)C[C@@H](CO)N(Cc1ccccc1)S(=O)(=O)N(Cc1ccccc1)[C@@H](CO)CC(C)C,i,i,82.6,84.5,i,i,i,nt
O=C1CCN(CCCN2CCC(=O)NC2=S)C(=S)N1,i,i,nt,i,i,i,nt,nt
COc1ccc2cc(C(=O)N/N=C/c3cc(OC)c(OC)c(OC)c3)[nH]c2c1,i,i,i,i,i,i,nt,nt
O=C(N/N=C/c1cc(Br)cc([N+](=O)[O-])c1O)c1ccc(NC(=O)c2ccc(F)cc2)cc1,i,i,56,i,i,i,i,60
Cc1cc(C)c2nc(-c3ccccn3)cc(C(=O)N3CCCC3)c2c1,i,i,i,i,i,i,nt,nt
CCCOc1ccc(CCCN=C(N)N)cc1Cl,i,i,52,i,i,i,i,nt
CN1CCN(CCCNC(=O)c2ccc(/C=C3\Oc4ccccc4N(Cc4ccccc4F)C3=O)cc2)CC1,i,i,92,69,i,i,i,nt
CC(C)n1cnc2c(N(C)c3cccc(Cl)c3)nc(N(CCO)CCO)nc21,i,i,i,i,i,i,nt,nt
CCCCc1ccc(NC(=O)CSc2nc(=O)n(CCN(CC)CC)c3c2CCC3)cc1,i,i,59,i,i,i,i,62
COc1ccc(S(=O)(=O)N2CC(C)N(C(=O)N(C)C)C2C(C)C)cc1 (configuration not stated),i,i,i,i,i,i,nt,nt
OC(c1ccc(Cl)c(Cl)c1)c1ncc(-c2ccccc2C(F)(F)F)[nH]1 (configuration not stated),i,i,nt,i,i,i,nt,nt
COc1cc(OC)cc(-c2cc3nc(C)c(CCC(=O)NC(C)CCc4ccco4)c(C)n3n2)c1 (configuration not stated),i,i,i,i,i,i,nt,nt
NC(=O)c1sc2nc3c(c(-c4ccco4)c2c1N)CCC3,76,i,77,i,i,i,55,i
COc1ccc2nc(NC(=O)C3CC(=O)N(c4ccc5c(c4)OCCO5)C3)sc2c1 (configuration not stated),i,i,i,i,i,i,nt,nt
O=S(=O)(c1cnc(Cl)c(Cl)c1)N1CCc2ccccc21,i,i,i,i,i,i,nt,nt
